# Experimental data reported in PubChem BioAssay AID449762 (Southern Research Specialized Biocontainment Screening …, 2010).
# Screen size: about 330,000 compounds; about 1,900 (0.58%) were called active. Not shown: some 4% with an inconclusive outcome. These entries were drawn from the full list. Measured potencies and affinities stand elsewhere. Unmarked numbers belong to inactive results. Cut-off read from the data, not from the text of the source: inconclusive = inhibition above about 70% without an active follow-up result; inactive = below that.
# Assay: M. tuberculosis growth inhibition, HTS (AID 449762);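 note: bacterial growth assessed after seven days of incubation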
# Conditions: M. tuberculosis H37Rv growth inhibition, 7H9 media; at 25 µM; stronger effect = higher value
row,Structure (SMILES),inhibition [%]
1,Cc1cc(C)c2oc(=O)cc(CN3CCC(C)CC3)c2c1,5.8
2,Cc1coc2c(C)c3oc(=O)c(CCC(=O)N4CCC(C(=O)NCCCC(=O)O)(c5ccccc5)CC4)c(C)c3cc12,5.29
3,CC12CCC(C(=O)Nc3cccnc3)(CC1=O)C2(C)C (stereo not given),-6.21
4,O=C(NN(c1ccccc1)c1ccccc1)c1ccc([N+](=O)[O-])o1,56.9
5,O=C(NCC1CCCO1)c1ccc([N+](=O)[O-])o1 (stereo not given),-10.8
6,C=CCn1c(SCC(=O)NCC2CCCO2)nc2scc(-c3ccccc3)c2c1=O (stereo not given),-12.7
7,CCOCCCNC(=S)NCCCNc1nc2cc3c(cc2cc1C#N)OCO3,-2.17
8,Cc1ccc(C(=O)/C=C/Nc2ccc(S(=O)(=O)Nc3cc(C)nc(C)n3)cc2)cc1,4.23
9,CCOc1cc(/C=N/NC(=O)C(=O)Nc2cc(Cl)ccc2C)ccc1O,5.58
10,Cc1c(C(=O)NCc2ccccc2)cnn1-c1ccccc1,0.38
11,CC(=O)c1cnn(-c2ccccc2)c1C,-0.96
12,O=C(NN=C1CCCCCC1)c1ccc(Cl)s1,-7.6
13,O=C(Nc1ccc(N2CCN(C(=O)c3ccccc3F)CC2)cc1)c1cncc(Br)c1,32.6
14,COc1ccc(NC(=O)CN(C)CC(=O)N(C)C2(C#N)CCC(C)CC2)cc1 (stereo not given),6.58
15,O=C1Nc2ccccc2/C1=N\c1sc2c(c1C(=O)Nc1ccccc1)CCCC2,-6.89
16,COc1ccc(-c2noc(N3CCC(C(=O)Nc4ccccc4F)CC3)n2)cc1,-6.51
17,COc1ccc(N2CCc3c(C)nc(SC)nc32)cc1,37.6
18,CSc1nc(C)c2c(n1)N(c1ccc(F)cc1)CC2,5.53
19,Cc1cccc(NC(=O)Cn2nnc(-c3cccs3)n2)c1C,4.16
20,Cc1cc2ccccc2c(=O)n1CC(=O)NCC(=O)N1CCN(c2ccccc2)CC1,3.46

row,Structure (SMILES),inhibition [%]
1,CC12CCC(C(=O)N3CCCCCC3)(OC1=O)C2(C)C (stereo not given),0.66
2,O=C(c1ccc2nc(N3CCOCC3)sc2c1)N1CCN(C(=O)c2ccco2)CC1,-6.14
3,O=C(c1ccc2nc(N3CCOCC3)sc2c1)N1CCCC1,-5.7
4,Cc1ccc(S(=O)(=O)N(C)c2ccc(OCC(=O)Nc3ccc(C(=O)N(C)C)cc3)cc2)cc1C,-1.34
5,Cn1cc(C(=O)N/N=C/C2=C(N3CCOCC3)C(=C/c3ccc([N+](=O)[O-])cc3)/CC2)ccc1=O,2.15
6,COc1cc(C(=O)NC(=S)Nc2ccc3[nH]c(=O)[nH]c3c2)cc(OC)c1OC,5.44
7,COCCCN1C(=O)C(=O)/C(=C(/O)c2ccc(OC)cc2)C12C(=O)N(C)c1ccccc12 (stereo not given),0.02
8,O=C(/C=C\c1cccs1)c1c(O)ccc2ccc(=O)oc12,69.8
9,CCN(CC)S(=O)(=O)c1ccc2oc(SCC(=O)NC3CC3)nc2c1,-7.6
10,CCN(CC)S(=O)(=O)c1ccc2oc(SCC(=O)NCc3ccccc3)nc2c1,-7.94
11,COC(=O)C1=C(C)N(c2ccc(OC)cc2)C(=O)/C1=C\c1cccs1,-1.06
12,CC(=O)c1ccc(OCC(=O)c2cc(C)n(-c3ccc4c(c3)OCO4)c2C)cc1,-1.32
13,O=C(c1cc(Br)ccc1Cl)N1CCN(c2ncccn2)CC1,6.19
14,COCCN(C(=S)Nc1cccc(C)c1C)C(C)c1ccco1 (stereo not given),4.25
15,CCCNC(=O)C(Cc1ccccc1)NC(=O)c1ccc(C(C)(C)C)cc1 (stereo not given),-2.64
16,CC(=O)C1=C(O)C(=O)N(c2cccc(Br)c2)C1c1ccc(Br)cc1 (stereo not given),1.06
17,COc1ccc(-c2noc(CSc3nc(-c4ccccc4)cc(=O)[nH]3)n2)cc1,-1.49
18,NC1=NC2(CCCC2)n2c(nc3ccccc32)N1,1.5
19,CC1CCC2(CC1)N=C(N)Nc1nc3ccccc3n12 (stereo not given),11.2
20,c1ccc(-c2cc3c(ccc4nonc43)nn2)cc1,-0.15

row,Structure (SMILES),inhibition [%]
1,O=C(O)c1cc(-c2ccccc2)nc2ccccc12,-1.59
2,COc1cc(C(=O)NCC(c2cccs2)N2CCOCC2)cc(OC)c1OC (stereo not given),7.52
3,COc1ccc2c(c1)O/C(=C\c1ccco1)C2=O,-4.09
4,CCC(=O)Oc1ccc2c(c1)O/C(=C\c1ccco1)C2=O,6.29
5,Cc1ccccc1OCC(O)Cn1c(N2CCCCC2)nc2c1c(=O)[nH]c(=O)n2C (stereo not given),6.49
6,Cc1cc(C)nc(-n2ncc3c2CC(c2ccccc2C)CC3=O)n1 (stereo not given),3.74
7,Cc1ccc(-c2cc(-c3ccc(C)cc3O)[nH]n2)cc1,17.4
8,Cc1ccc(O)c(-c2cc(-c3ccccc3F)[nH]n2)c1,33.9
9,O=C1CN(C(=O)COC(=O)CCC(=O)c2ccc(F)cc2)c2ccccc2N1,-6.63
10,CCOCCn1c(CN2CCN(C(=O)c3ccco3)CC2)nc2c1c(=O)n(C)c(=O)n2C,5.24
11,COc1cc(C(=O)OC2CC3CCC2(C)C3(C)C)ccc1OC(C)=O (stereo not given),-10.7
12,O=c1cc(-c2ccccc2)nc(Cc2c(Cl)cccc2Cl)[nH]1,8.31
13,COCc1cc(=O)[nH]c(Cc2c(Cl)cccc2Cl)n1,3.62
14,O=C(NCc1ccccn1)C(=O)Nc1cc2c3c(c1)CC(=O)N3CCC2,5.14
15,COc1ccc(C(=O)OCC(=O)c2cc(OC)ccc2OC)c(OC)c1,-2.93
16,COc1cccc(C(=O)OCC(=O)c2ccc(Br)s2)c1,-2.52
17,CSc1nc2nc(-c3ccc(F)cc3)c(CCN3CCN(C)CC3)cn2n1,-4.6
18,CNc1nc(NCc2ccccc2)c2ccccc2n1,16.5
19,OCCNc1nc(NCc2ccccc2)c2ccccc2n1,5.73
20,CC1(/[N+]([O-])=C/c2ccc(Cl)cc2Cl)CCCCC1=O (stereo not given),3.79
